Data reported in PubChem BioAssay AID2797 (The Scripps Research Institute Molecular Screening Center, 2010).
Out of some 320,000 compounds screened, about 820 (0.26%) were called active. This is one part of a sample in which actives are shown more often than they occur.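 How the source made its calls: active means activation above the mean activation of all tested compounds plus 3 SD, per screening run (cut at about 20% in these data); inactive means the rest.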

target: Vasopressin V1a receptor (Homo sapiens) (UniProt P37288); assay: V1R activation via calcium rise – fluorescence, CHO-V1R cells, counter-screen for OXTR agonist project, primary screen (AID 2797); settings: Fluo-8 calcium fluorescence, agonist mode, at 3 µM, stronger effect = higher value, 0% DMSO, 100% 3 nM vasopressin;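 further: signal is peak over basal fluorescence ratio across a 100 second FLIPR read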
Sequence (P37288 whole entry, looked up): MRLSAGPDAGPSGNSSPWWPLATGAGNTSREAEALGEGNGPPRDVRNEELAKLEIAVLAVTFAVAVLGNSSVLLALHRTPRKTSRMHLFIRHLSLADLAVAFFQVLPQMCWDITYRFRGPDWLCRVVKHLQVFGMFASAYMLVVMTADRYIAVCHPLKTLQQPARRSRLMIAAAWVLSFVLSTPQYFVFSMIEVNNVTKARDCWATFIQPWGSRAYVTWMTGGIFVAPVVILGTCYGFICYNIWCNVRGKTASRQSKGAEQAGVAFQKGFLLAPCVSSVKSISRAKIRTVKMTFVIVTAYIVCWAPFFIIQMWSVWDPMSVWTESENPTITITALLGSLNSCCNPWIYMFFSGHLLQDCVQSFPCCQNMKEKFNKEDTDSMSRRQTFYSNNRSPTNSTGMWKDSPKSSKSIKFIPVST

SMILES	activation
Cc1ccc(NC(=O)CSc2nn3c(=O)c(C)nnc3s2)cc1Cl	0.31% (inactive)
O=C(/C=C/c1ccc(OCc2c(F)cccc2Cl)cc1)N1CCOCC1	2.69% (inactive)
CCNC(=O)COc1cc(C)c(Br)c(C)c1	2% (inactive)
Cc1noc(C)c1NC(=O)Nc1cccc2c1O[C@H](CN(C)C(=O)Nc1ccccc1)[C@@H](C)CN([C@H](C)CO)C2=O	0.98% (inactive)
Cc1ccc(O)c(NC(=S)NC(=O)COc2ccc(Br)cc2)c1	56% (active)
Cc1onc(-c2ccccc2)c1C(=O)Nc1ccccc1C#N	-1.51% (inactive)
COc1ccccc1NC(=O)Nc1nc(CC(=O)Nc2ccccc2F)cs1	-0.76% (inactive)
CC(C)=CCCC(C)CN1CCC(n2nccc2NC(=O)c2ccccc2)CC1 (stereo not drawn)	0.01% (inactive)
O=C(CN1C(=O)CCC1=O)Nc1ccc(S(=O)(=O)N2CCOCC2)cc1	0.29% (inactive)
CCCc1nc2c(c(=O)c3ccccc3n2C)c(=O)n1C1CCCCCC1	86.8% (active)
COc1ccc(C2CC(c3cccs3)Nc3nnnn32)cc1 (stereo not drawn)	1.36% (inactive)
COc1cc(OC)c(-n2c(C)cc(C=O)c2C)cc1Cl	-0.41% (inactive)
CCC(Oc1ccccc1C)C(=O)Nc1ccc(S(=O)(=O)Nc2cc(C)on2)cc1 (stereo not drawn)	-0.02% (inactive)
COc1ccc(C(=O)NNC(=S)NC(=O)c2ccccc2)cc1	60% (active)
CC1(C)S[C@@H]2[C@H](NC(=O)COc3ccccc3)C(=O)N2C1C(=O)OCc1ccccc1 (stereo partly drawn)	1.45% (inactive)
Cc1ccc(CN2CCN(c3ccccc3Cl)CC2)o1	-0.73% (inactive)
COc1ccc(C2C=C(c3ccc(Br)cc3)Nc3nc(NS(C)(=O)=O)nn32)cc1 (stereo not drawn)	23.5% (active)
CCN1CCN(C(=O)CN(C)S(=O)(=O)c2ccc3ccccc3c2)CC1	0.47% (inactive)
CCc1c(O)cc2n(c1=O)-c1ccccc1C2(C)C	1.27% (inactive)
COc1ccc(C23NCCN2C(=O)c2ccccc23)cc1 (stereo not drawn)	-0.14% (inactive)
Cc1cccc(NC(=S)NCCc2ccc(Cl)cc2)c1C	0.32% (inactive)
O=C(/C=C/c1ccc2c(c1)OCCO2)c1ccc(O)cc1	1.07% (inactive)
Cc1cc(C)cc(OCC(=O)NC(C)c2ccccc2)c1 (stereo not drawn)	-1.15% (inactive)
COc1cc(/C=C2/SC(=S)N(Cc3ccccc3)C2=O)cc(OC)c1O	15.3% (inactive)
O=C(Cc1ccc(Cl)cc1)NC(=S)Nc1ccccc1O	47.5% (active)
Cc1ccc(OCCNC(=O)CNC(=O)c2ccc(C)c(C)c2)cc1	-0.83% (inactive)
Cc1onc(-c2c(Cl)cccc2Cl)c1C(=O)NNC(=O)c1c(-c2c(Cl)cccc2Cl)noc1C	0.81% (inactive)
CCOC(=O)N1CCN(C(=O)CSc2nc(=O)n3cccc(C)c3n2)CC1	-0.26% (inactive)
